SW480 rereplic – induces DNA re-replication in SW480 colon adenocarcinoma cells. SW480 DNA re-replication, Hoechst DNA content imaging, 48 h. Potency, µM (titrated, usually from 46.1 µM), without a hit: at the highest dose re-replication activation, usual class: activators. hit rate 1.8% among 340,000; further: potency means the concentration at half of the fitted maximal effect; % of control where 0% means no effect; nearly all actives have a fitted effect of over 55% in size
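Quantitative HTS format with DMSO vehicle controls; 48 hr drug incubation at 37 C, then 40 min Hoechst staining and scanning imager measurement at 405 nm excitation.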
MCF10A rerep – inducers of DNA re-replication in MCF 10A breast cells. MCF 10A DNA re-replication, Hoechst nuclear intensity, 48 h. Potency, µM (titrated, usually from 46.1 µM), for inactives: at the top dose activity, positive = re-replication, actives largely listed as activators. hit rate 2.9% among 350,000; further: potency means the concentration at half of the fitted maximal effect; % of control where 0% means no effect; nearly all actives have a fitted effect of over 50% in size
BCR signal inh – inhibitors of chronic active B-cell receptor signaling; ABC-DLBCL IkBa-CBG/CBR reporter, luminescence ratio, 4 h; Potency, µM (top dose mostly 46.1 µM), without a hit: at the top dose activity change, negative = inhibition, usual class: inhibitors; hit rate 0.05% among 340,000; AID 493014; active means well fitted inhibition curve with a large enough effect in the signal ratio, with a control signal flat, not every such curve was filed as active; inconclusive means small, poorly fitted or top-dose-only effect, or effect the other way, or a change in a side signal; the % refers to the signal ratio;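 further: potency means the concentration at half of the fitted maximal effect; plate controls were basal doxycycline-induced cells for no effect and cells given 10 µM MG132 for full effect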
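TMD8 human ABC-DLBCL cells with doxycycline-inducible IκBα–green luciferase fusion and unfused red luciferase, in 0.5% FBS medium; compounds up to 46 uM, 4 h at 37C. Green/red luminescence ratio, filter-overlap corrected, fitted to concentration-response curves.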
DT40 TDP1 CPT – growth inhibition of DT40 Tdp1-/-;hTDP1 cells with camptothecin (screen for TDP1 inhibitors) | hit rate 12% among 420,000 | Potency, µM (top dose mostly 46.2 µM), for inactives: at the highest dose activity change, negative = growth inhibition, hits mostly inhibitors | chicken DT40 Tdp1-/-;hTDP1 cells + 20 nM CPT, ATP luminescence, 48 h; further: potency means the concentration at half of the fitted maximal effect; on the % scale 0 is the no-effect control and ±100 the full control effect; nearly all actives have a fitted effect of over 55% in size
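Chicken DT40 Tdp1-/- cells stably complemented with human TDP1 were seeded at 400 cells/well in medium containing 20 nM camptothecin, exposed to pin-transferred compounds, and grown at 37 °C for at least 48 hr. Viability was read as ATP luminescence.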
IL1B secr inh – inflammasome signaling inhibition, IL-1 beta readout | THP-1 LPS/ATP IL-1B secretion, AlphaLISA, 16 h; stronger effect = lower value | activity change, % at 57.5 µM | hit rate 4.7% among 360,000; in the data active means activity change below about -50%; inconclusive means mostly about -30% to -49%; further: on the % scale 0 is the no-effect control and ±100 the full control effect
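THP-1 cells pretreated 1 hr with compounds (up to 57.5 uM final), then stimulated with LPS (250 ng/mL final) plus ATP (1.25 mM final); secreted IL-1B measured by AlphaLISA after 16 hr, decreased signal indicating inhibition.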
TDP1 cell noCPT – qHTS for Inhibitors of human tyrosyl-DNA phosphodiesterase 1 (TDP1): qHTS in cells in absence of CPT; DT40 Tdp1-/- hTDP1 cells, no CPT, ATP luminescence, 48 h; Potency, µM (series often up to 46.2 µM), inactives show at the top dose activity change, negative = growth inhibition, actives largely listed as inhibitors; hit rate 15% among 420,000; AID 686978, 2013; further: potency means the concentration at half of the fitted maximal effect; on the % scale 0 is the no-effect control and ±100 the full control effect; nearly all actives have a fitted effect of over 55% in size
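Luminescent ATP content (CellTiter-Glo) served as the growth readout. Knockout chicken DT40 cells expressing human TDP1 were exposed to compounds without camptothecin for a minimum 48 hr at 37 °C.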
* = called active by the depositor; u = inconclusive; x = no result given; [ ] = dose if it differs, or a comment. The list is not random: actives were taken first. Their share in the collection is about 19%. Unless noted, the call rests on the fitted dose curve; in most records, active means well fitted curve in the direction sought with a large enough effect; inconclusive means small, poorly fitted or top-dose-only effect, or another doubt; inactive means no such curve, though single readings can be large; an effect the other way counts as inactive or inconclusive.

SMILES | SW480 rereplic | MCF10A rerep | BCR signal inh | DT40 TDP1 CPT | IL1B secr inh | TDP1 cell noCPT
CCC(C)NCCOc1ccc(C(C)(C)c2ccccc2)cc1 (centres undefined) | 5% | u | u | u | -66* | 16µM*
Cc1c(C)c2cc(Cl)c(OCC(=O)NCCCn3ccnc3)cc2oc1=O | -4% | -30% | 0% | 5% | u | 3%
Cc1ccc(-c2csc(N3CCN(c4cc5c(cc4Cl)nc(-c4ccncc4)n5CCN4CCCCC4)CC3)n2)cc1 | u | -4% | -2% | u | -59* | u
CC(O)CNC(=O)C(=O)Nc1c2c(nn1-c1ccc(Cl)cc1)CSC2 (centres undefined) | x | x | u | 0% | x | -2%
CN(C)Cc1nnnn1-c1ccccc1 | -142% | -4% | -9% | 17% | 18 | -16%
Cc1cccc2c1N(CCCOc1ccc(C(C)(C)C)cc1)C(=O)C2=O | 2% | u | 15% | u | -1 | 18µM*
CN1CCN(S(=O)(=O)c2ccc(C(F)(F)F)cc2)C(c2ccccc2)C1 (centres undefined) | -2% | 2% | -3% | -18% | 6 | u
CC(=O)c1ccc(OCc2nnn(CC(=O)O)c2-c2ccccc2)cc1 | x | x | x | 5% | -69* | 6%
C=CCC[C@H](Cc1ccc(F)cc1)C(=O)O[C@H](CNC(=O)[C@@H](CC=C)CC(=O)N(CCO)Cc1ccccc1)c1ccccc1 | u | 21µM* | u | u | -58* | 23µM*
COc1ccc(C(=O)c2sc3nc(-c4ccc(C)cc4)cc(C(F)(F)F)c3c2N)cc1 | x | x | x | -29% | x | -20%
CC(C)CCN1CCN(Cc2ccoc2)CC1CCO (centres undefined) | -3% | 21% | 9% | 7% | -11 | 6%
CCn1c(CCC(=O)Nc2cc(F)ccc2C)nc2cc(S(=O)(=O)N(C)C)ccc21 | 6% | 2% | 2% | u | 2 | -13%
O=C1c2ccccc2-c2c1c1ccccc1c(=O)n2CCO | 24% | u | x | 6.5µM* | x | 7.3µM*
CC(C)(C)OC(=O)N1CCC(c2cc(=O)n3[nH]cc(C(=O)Nc4ccc(F)c(Cl)c4)c3n2)CC1 | 1% | 8% | 8% | 2% | 15 | 5%
COc1ccc(CNC(=O)CN2CCC(NC(=O)c3cccc(OC)c3)CC2)cc1 | 2% | 17% | x | -1% | 5 | -21%
COCCn1c(=S)[nH]c2cc(C(=O)NCCc3ccccc3)ccc2c1=O | -6% | 6% | 11% | 15% | 50 | u
O=C(CCN1C(=O)/C(=C/c2ccccc2Cl)SC1=S)NC1=NCCS1 | -122% | 18% | u | 4% | 13 | u
CCC(c1nnnn1C1CCCC1)N1CCN(Cc2ccccc2)CC1 (centres undefined) | -4% | -2% | -2% | -6% | -3 | -20%
COC(=O)c1cccc(C(=O)NCc2nc(-c3cccc(NC(=O)c4ccoc4C)c3)oc2C)c1 | x | x | x | -6%[9.04 µM] | x | 21µM*
O=C(CSc1nc2ccsc2c(=O)n1Cc1ccccc1)NCC1CCCO1 (centres undefined) | -5% | 0% | -3% | 5% | 16 | -3%
O=C(Cn1cncn1)NCC1Cc2cc(-c3ccsc3)cc(Cl)c2O1 (centres undefined) | x | x | x | 5%[9.04 µM] | x | -15%
Clc1cccc(-c2cc3nc(NCCOc4ccccc4)ccn3n2)c1 | x | x | x | -2% | -17 | -5%
O=[N+]([O-])c1ccc2c(c1)Cc1cc(F)ccc1-2 | -2% | -29% | x | -5% | -21 | u
Cc1ccc(CN2C(=O)C3CCCN3c3ncccc32)cc1 (centres undefined) | u | 23µM* | u | -26% | 0 | u
Cc1ccc(CN2CCN(Cc3ccc(-n4cccn4)cc3)CC2CCO)cc1 (centres undefined) | 13% | 110% | u | -6% | 0 | -26%
SMILES | SW480 rereplic | MCF10A rerep | BCR signal inh | DT40 TDP1 CPT | IL1B secr inh | TDP1 cell noCPT
C[C@H](CO)N1C[C@H](C)[C@@H](CN(C)S(=O)(=O)c2cn(C)cn2)Oc2ccc(NC(=O)Cn3cnnn3)cc2C1=O | -5% | 12% | -1% | 5% | 56 | 8%
COc1cc2c(cc1OC)CN(C(=O)c1nn(Cc3ccccc3)c(=O)c3ccccc13)CC2 | 4% | 8% | u | u | u | 16µM*
CCCCCNC(=O)c1ccc2c(c1)ncn2-c1cccc(C)c1 | x | x | -2% | u | x | u
COc1ccccc1/C=C/C(=O)NC(=S)NCC1CCCO1 (centres undefined) | -3% | 1% | -12% | -28% | -62* | u
Cc1cc(NC(=O)Cc2ccsc2)ccc1Br | -2% | 10% | u | -13% | -23 | -11%
Cc1ccc(-c2cc(O)cc3sc(=O)oc23)cc1C | -28% | u | 1% | u | -1 | 21µM*
C=CCn1c(-c2ccccc2)nc(=S)c2c1CCCC2 | -144% | -2% | 7% | u | -15 | 23µM*
COc1ccc(-[n+]2c(C)cc(/C=C3\Sc4ccccc4N3C)cc2C)cc1 | 18µM* | u | u | 0.015µM* | -94* | 0.0073µM*
Cc1ccn(CCC(=O)NC2CC(C)(C)Cc3c2cnn3-c2ccccc2C)n1 (centres undefined) | -2% | 11% | 6% | u | 13 | u
CC1(C(=O)NCCc2ccccc2)Cc2c(-c3ccc(C(N)=O)cc3)ccnc2O1 (centres undefined) | x | x | x | 16µM* | 31 | u
Cc1ccc(Cl)cc1NC(=O)Cn1nc2c(cc1=O)CC(C)CC2 (centres undefined) | x | x | x | -17% | x | -33%
O=c1[nH]c(C2CCN(S(=O)(=O)c3ccc(C(F)(F)F)cc3)CC2)nc2c1nnn2Cc1cccc(F)c1 | -7% | -7% | 2% | u | u | u
Cc1cccc(C(=O)Nc2ccc(OCc3cc(=O)n4c5c(sc4n3)CCCC5)cc2)c1 | x | x | x | -3% | x | 15%
CCOC(=O)C1CCN(C(=O)COC(=O)/C=C/c2ccccc2)CC1 | 7.3µM* | 3% | u | -23% | u | -14%
Cc1oc2ncnc(N3CCCCC3)c2c1C(=O)NCC1CCN(Cc2ccccc2F)CC1 | x | x | x | -25% | x | 2%

Screening results: PubChem, National Center for Advancing Translational Sciences (NCATS)
